High-throughput results as filed in PubChem.
Compounds with a hit are over-represented: about 2% of the library has one in this group of screens.
MsrA inh: bovine MsrA enzyme inhibitors, primary screen, biochemical, absorbance, HTS; Methionine sulfoxide reductase A (Bos taurus); purified bovine MsrA, absorbance read-out; inhibition, % at 15.5 µM; actives 0.75% (n = 360,000); AID 651718, 2012; in the data active = inhibition above about 4.5%
PKA-R1A act: activators of PKA-R1A holoenzyme, primary screen, biochemical, fluorescence polarization, Cy5-IP20, bovine R1A, mouse PKAc. cAMP-dependent protein kinase type I-alpha regulatory subunit (Bos taurus) + …. PKA-R1A dissociation; scaled: DMSO 0%, 113 µM cGMP 100%. activation, % at 11.4 µM. actives 0.083% (n = 340,000);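 active = percent activation above the mean of all tested compounds plus 3 SD, cut at about 19% in these data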;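 note: higher means more PKAc released from R1A so a rise in polarization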
MsrA act: bovine MsrA enzyme activators, primary screen, biochemical, absorbance, HTS; Methionine sulfoxide reductase A (Bos taurus); purified bovine MsrA, absorbance read-out; activation, % at 10.6 µM; actives 0.3% (n = 360,000); AID 602163, 2012; in the data active = activation above about 7.5%
PKA-R2B act: activators of PKA-R2B holoenzyme, primary screen, biochemical, fluorescence polarization, Cy5-IP20, human | actives 0.079% (n = 340,000) | activation, % at 11.4 µM | cAMP-dependent protein kinase catalytic subunit beta (Homo sapiens) + cAMP-dependent … | AID 504700, 2011 | PKA-R2B holoenzyme dissociation; R2B truncated from residue 108, S112A mutant; 0% DMSO only, 100% 113 µM cGMP;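 active = activation above a cutoff set at the mean over all compounds plus 3 SD, cut at about 18% in these data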;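 note: higher means more holoenzyme dissociation and a rise in polarization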
Target sequence (P31323 whole entry, looked up, other chains not shown, the tested form may be a part): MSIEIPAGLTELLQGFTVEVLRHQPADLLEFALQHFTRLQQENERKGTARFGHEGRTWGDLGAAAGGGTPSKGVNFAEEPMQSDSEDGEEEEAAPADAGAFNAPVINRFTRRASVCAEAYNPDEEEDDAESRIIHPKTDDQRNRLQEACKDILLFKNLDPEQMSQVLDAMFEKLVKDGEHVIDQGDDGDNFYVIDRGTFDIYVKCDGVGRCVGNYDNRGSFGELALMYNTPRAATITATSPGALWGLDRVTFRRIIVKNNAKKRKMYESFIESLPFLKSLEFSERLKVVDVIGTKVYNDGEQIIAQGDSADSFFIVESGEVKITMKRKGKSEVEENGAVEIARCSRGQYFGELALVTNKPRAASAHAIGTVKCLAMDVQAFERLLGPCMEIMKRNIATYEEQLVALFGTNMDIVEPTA
Mot1-301 SUMO: yeast Mot1-301 growth rescue at high temperature, primary screen, SUMOylation pathway inhibitor project, S. cerevisiae, ATP luminescence, 38.5C; AID 2716, 2010; S. cerevisiae Mot1-301 growth rescue; percent above DMSO median, 100 means doubled; actives 1% (n = 320,000); growth rescue, % at 18.8 µM;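 active = every valid replicate shows activation above 250% relative to neutral control wells; inactive = the rest, any valid replicate at or below 250%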
Of the large screens only hits and unclear results are named; the others gave an inactive call.

Cc1ccc(-c2nc(CN(C)C(C3CC3)C3CC3)c(C)o2)cc1	Mot1-301 SUMO 316.4
O=C(COC(=O)C1(c2ccccc2F)CCCC1)NC1CCS(=O)(=O)C1 (stereo unspecified)	Mot1-301 SUMO 298
O=C(c1ccco1)N1N=C(c2ccc3nccnc3c2)CC1c1ccccc1 (stereo unspecified)	Mot1-301 SUMO 541.2
O=C(N/N=C/c1ccc(-c2cccc([N+](=O)[O-])c2)o1)c1cccs1	none
CCC(O)(CC)C(=O)N/N=C/c1cc(Br)cc(Br)c1O	Mot1-301 SUMO 493.9
CCOc1ccc(S(=O)(=O)N2CCN(Cc3ccc4c(c3)OCO4)CC2)cc1C	Mot1-301 SUMO 327.7
Cc1ccc(C)c(OCCCN2CCCC2)c1	none
COC(=O)c1cc(N2C(=O)C3C(C2=O)C2(C)C=CC3(C)O2)ccc1Cl (stereo unspecified)	Mot1-301 SUMO 425 (no result: MsrA inh, PKA-R1A act, MsrA act, PKA-R2B act)
COC(=O)c1cc2c(c3c4cc(F)ccc4n(S(=O)(=O)c4ccc(OC)cc4)c13)C(=O)N(C)C2	none (no result: PKA-R1A act, MsrA act, PKA-R2B act, Mot1-301 SUMO)
C[C@@H]1CN(C(=O)OC(C)(C)C)CCN1c1ccc(N2CC[C@@H](O)C2)c(C#N)c1	none (no result: PKA-R1A act, MsrA act, PKA-R2B act, Mot1-301 SUMO)
Cc1ccccc1C(=O)NNC(=O)C1CCN(C(=O)Nc2ccccc2)CC1	Mot1-301 SUMO 341.8
O=C(c1ccccc1NS(=O)(=O)c1ccc([N+](=O)[O-])cc1[N+](=O)[O-])N1O[C@@H]2C=C[C@H]1C2	MsrA inh 7.2 (no result: Mot1-301 SUMO)
CON(C)C(=O)C(C)(C)CC#CCN(CC#Cc1ccccc1)S(=O)(=O)c1ccc(C)cc1	none (no result: PKA-R1A act, MsrA act, PKA-R2B act, Mot1-301 SUMO)
O=C(OCc1cc([N+](=O)[O-])cc2c1OCOC2)c1ccc2ccccc2n1	Mot1-301 SUMO 291.8
COc1cccc(CNC(=O)[C@H]2CCCN2C(=O)[C@H]2CCCN2C(=O)c2ccc(C)cc2)c1	none (no result: PKA-R1A act, MsrA act, PKA-R2B act, Mot1-301 SUMO)
COC(=O)c1ccccc1NC(=O)Nc1cc(C(C)(C)C)on1	none
Cn1nc(-c2ccccn2)nc2c(=O)n(C)c(=O)nc1-2	MsrA act 59
C=CCc1cccc(CNc2c(C)cc(C)cc2C)c1O	Mot1-301 SUMO 386.6
CC1(C)CC(=O)C(C=Nc2ccc(N)cc2)=C(O)C1	none (no result: Mot1-301 SUMO)
NC(=S)N/N=C/c1coc2ccc(Cl)cc2c1=O	Mot1-301 SUMO 323.8
COc1cccc(Cn2c(C(C)n3c(C)nc4ccccc43)nc3ccccc32)c1 (stereo unspecified)	none (no result: PKA-R1A act, MsrA act, PKA-R2B act, Mot1-301 SUMO)
CCN(CC)CCCNC(=O)CCC(=O)Nc1ccc2nc(N3CCCCC3)cc(C)c2c1	Mot1-301 SUMO 889
O=C1NC(=O)C(=CC=Cc2ccccc2)S1	MsrA inh 4.6 (no result: Mot1-301 SUMO)
Cc1ccc(S(=O)(=O)N(C)Cc2ccccc2)cc1C(=O)N1CCCCC1	Mot1-301 SUMO 336
CCN1C(=O)/C(=C\N(C)C)c2ccccc21	none
O=C1NC[C@@H](CCCCN2C[C@H](Cc3ccc(O)cc3)N(Cc3ccccc3)C(=O)C2=O)N(CCc2ccc(O)cc2)C1=O	none (no result: PKA-R1A act, PKA-R2B act, Mot1-301 SUMO)
N#C/C(=C\c1cccs1)c1nc2ccccc2[nH]1	none
Cc1cc(=O)oc(C)c1C(=O)Nc1cccc2nonc12	Mot1-301 SUMO 323.7
NC(=S)N/N=C/c1ccccc1OC(=O)c1cc2ccccc2oc1=O	MsrA inh 4.6
CCCCCCCCN1C(=O)[C@@H](CC(=O)NCCc2ccccc2OC)C[C@@]2(C(=O)OC)C1=C[C@H](C(C)(C)C)O[C@@H]2C	none (no result: PKA-R1A act, MsrA act, PKA-R2B act, Mot1-301 SUMO)
Cc1ccc(C(C[N+](=O)[O-])n2nc(C)cc2C)cc1 (stereo unspecified)	Mot1-301 SUMO 624
COCCCNCCCCOc1ccc(Br)cc1C	Mot1-301 SUMO 269.3
Cc1csc(NC(=O)c2nc(-c3ccccc3)n(-c3ccccc3)n2)n1	none
CCn1c(=O)c2cc(C(=O)Nc3ccc(OC)cc3OC)sc2c2ccccc21	Mot1-301 SUMO active
COc1cc2c(cc1NC(=O)CN(C)Cc1ccc(OC)c(OC)c1)oc1ccccc12	MsrA inh 4.6
CCOc1ccc(S(=O)(=O)N2CCC(C(=O)NCCc3ccc(S(N)(=O)=O)cc3)CC2)cc1	Mot1-301 SUMO 271.3
CC(CC(=O)Nc1ccc2c(c1)c(=O)n(C)n2-c1ccccc1F)c1ccccc1 (stereo unspecified)	none (no result: PKA-R1A act, PKA-R2B act, Mot1-301 SUMO)
COc1ccccc1C(C[N+](=O)[O-])c1c(N)n(C)c(=O)n(C)c1=O (stereo unspecified)	Mot1-301 SUMO 594.2 (no result: PKA-R1A act, PKA-R2B act)
Cc1nn(CCC#N)c(NC(=O)c2ccc(Cl)cc2Cl)c1P(=O)(Nc1ccc([N+](=O)[O-])cc1)N1CCOCC1 (stereo unspecified)	MsrA inh 4.7
COC(=O)[C@]12C[C@H](CC(=O)N3CCN(C(=O)c4ccco4)CC3)C(=O)N(Cc3ccc4c(c3)OCO4)C1=C[C@H](C(C)(C)C)O[C@@H]2C	none (no result: PKA-R1A act, MsrA act, PKA-R2B act, Mot1-301 SUMO)
c1ccc(-c2nc3ccccc3c3nncn23)cc1	none
Cc1ccc(Cl)c(OCCN2CCCC(C)C2)c1 (stereo unspecified)	Mot1-301 SUMO 538
O=C(/C=C/c1ccc(Br)cc1)c1ccc(NC2=NCCCS2)cc1	MsrA inh 4.8
CCOC(=O)c1ccc2c(c1)nc(SCC(=O)N1CCCCC1)n2CC	Mot1-301 SUMO 293
CN(CC(=O)O/N=C(\N)c1ccccn1)S(=O)(=O)c1ccc(Br)cc1	none
CC(C)(C)NC(=O)NC(=O)CN1CCN(S(=O)(=O)c2ccc3c(c2)CCCC3)CC1	none
C#CC(=O)N(c1cccc(OC)c1)C(C(=O)NC1CCCC1)c1cccs1 (stereo unspecified)	Mot1-301 SUMO 331
COC(=O)[C@H](Cc1ccccc1)N1Cc2ccccc2Oc2cc(Br)ccc2S1(=O)=O	none (no result: PKA-R1A act, MsrA act, PKA-R2B act, Mot1-301 SUMO)
Clc1cccc(-c2cc3nc4c(c(N5CCOCC5)n3n2)CCCC4)c1	MsrA inh 4.8
CCc1ccc[n+](-c2[nH]c(=O)sc2/C=N/N=C(\[O-])c2cccnc2)c1	none
O=[N+]([O-])c1cccc(-c2nnc(-c3ccccc3)o2)c1	none
Cc1cc(C)c(S(=O)(=O)c2cccc(Cl)c2)c(Cl)n1	none
COC(=O)c1cc2c(c3c4cc(C)ccc4n(S(=O)(=O)c4ccc(C)cc4)c13)C(=O)N(Cc1ccc(N(C)C)cc1)C2	none (no result: PKA-R1A act, MsrA act, PKA-R2B act, Mot1-301 SUMO)
COc1cc2c(cc1OC)C(C(=O)O)C(c1ccc3c(c1)OCO3)N(C)C2=O (stereo unspecified)	none (no result: PKA-R1A act, MsrA act, PKA-R2B act, Mot1-301 SUMO)
COc1cc(C2C(C(=O)c3ccco3)=C(O)C(=O)N2CCc2ccccc2)ccc1O (stereo unspecified)	none
